An excerpt weighted towards active compounds, which were near 3.5% of everything screened.
FBW7 act: FBW7 E3 ligase activators, primary screen, biochemical, AlphaScreen, human; actives 0.13% (n = 650,000); AlphaScreen FBW7–phospho-cyclin E peptide binding, activator screen; AID 1259310, 2017; F-box/WD repeat-containing protein 7 (Homo sapiens), Q969H0; normalized activity (activation), % at 26.1 µM; in the data active = normalized activity above about 1.9%;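 also: purified mutant Fbw7 with reduced substrate affinity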
GPR151 ag: activators of human GPR151, primary screen, cell-based, PathHunter beta-arrestin, luminescence | G-protein coupled receptor 151 (Homo sapiens), Q8TDV0 | PathHunter beta-arrestin GPR151 cells | activation, % at 11.2 µM | actives 1% (n = 650,000) | AID 1508602, 2020; in the data active = activation above about 4.9%;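 also: 0% = median of compound wells and 100% = cells with positive control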
Target sequence (Q8TDV0 whole entry, looked up): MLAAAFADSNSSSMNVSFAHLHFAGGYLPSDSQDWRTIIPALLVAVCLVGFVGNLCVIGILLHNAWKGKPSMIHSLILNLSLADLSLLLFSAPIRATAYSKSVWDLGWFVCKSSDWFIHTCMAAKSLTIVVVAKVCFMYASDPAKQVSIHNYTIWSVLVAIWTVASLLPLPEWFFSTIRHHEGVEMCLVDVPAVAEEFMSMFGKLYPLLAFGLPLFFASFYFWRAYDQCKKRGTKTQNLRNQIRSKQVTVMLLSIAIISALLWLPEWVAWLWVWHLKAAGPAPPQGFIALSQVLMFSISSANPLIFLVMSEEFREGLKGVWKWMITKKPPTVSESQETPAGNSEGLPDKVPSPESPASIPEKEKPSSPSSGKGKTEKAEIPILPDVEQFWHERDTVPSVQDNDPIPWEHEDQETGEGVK
MITF primary: MITF inhibitors, primary screen, biochemical, AlphaScreen, human | Microphthalmia-associated transcription factor (Homo sapiens), O75030 | AlphaScreen MITF homodimerization, bead proximity signal | inhibition, % at 2.6 µM | actives 0.91% (n = 650,000) | AID 1259374, 2018; in the data active = inhibition above about 50%;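 also: 0% = vehicle wells with protein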
TEAD-YAP block: TEAD-YAP interaction inhibition, primary screen, TEAD-YAP interaction inhibitor project, luminescence, HEK-TIYL cells; TEAD-Gal4/YAP UAS-luciferase luminescence; inhibition, % at 9.12 µM; actives 1.4% (n = 640,000); AID 1259422, 2018; in the data active = inhibition above about 32%;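 also: 0% = median of test compound wells and 100% = reference inhibitor wells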
GPR151 conf act: GPR151 activators, triplicate retest, confirmation, cell-based, PathHunter beta-arrestin, luminescence; shares compounds with GPR151 ag; GPR151 PathHunter beta-arrestin cells, 90 min; % of EA-reagent control over plate median; activation, % at 11.2 µM; 6,700 tested, under 10 active;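 active = mean percent activation across replicates above the confirmation screen cutoff of 4.91%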
GPR119 counter: GPR119 activators in beta-arrestin cells, counter-screen for GPR151 activator project, cell-based, PathHunter beta-arrestin, luminescence, triplicate | shares compounds with GPR151 ag | 90 min; 0 = compound-well median, 100 = enzyme-acceptor control | activation, % at 11.2 µM | actives 0.3% (n = 6,700) | AID 1508611, 2020;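 active = mean percent activation in the counterscreen above 29.09%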;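 also: counterscreen on off-target GPR119 to flag nonselective hits from the GPR151 activator screen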
* hit, by the source's call; · = no result given; ! = not confirmed by another sample.

SMILES	FBW7 act	GPR151 ag	MITF primary	TEAD-YAP block	GPR151 conf act	GPR119 counter
CCCc1c(C)[nH]c2ccc(C(=O)O)cc2c1=O	0.0	-0.6	8.7	1.8	·	·
CC(=O)OCC12C=CC(O1)C1C(=O)N(c3ccccc3)C(=O)C12 (stereo not given)	-0.2	-0.7	6.1	4.6	·	·
COc1cc(OC)c(CN2CCC(CO)(CCOc3ccccc3)CC2)c(OC)c1	0.1	5.4*	9.2	11.2	-0.8	-12.3
C#CCNC(=O)c1c(C)nc2c(C)cccn12	0.2	1.4	3.1	15.3	·	·
COc1ccc(S(=O)(=O)Nc2cccc(Br)c2)cc1C	0.0	13.5*	-1.0	2.4	1.3	1.0
Cc1noc(CNC(=O)c2ccc3ccccc3n2)n1	0.0	5.4*	10.5	-8.2	0.1	-7.7
COc1ccc(OC)c(N=c2ssnc2Cl)c1	-0.3	6.0*	8.0	-2.8	-0.4	-4.7
N[C@H](Cc1cc(F)cc(F)c1)c1nc2ccc(-c3ccncc3)cc2[nH]1	-1.4	-0.1	6.7	-5.9	·	·
Cc1cccc(-n2nnnc2C(c2ccccc2)N2CCOCC2)c1 (stereo not given)	0.2	8.5*	6.4	11.9	0.5	10.9
O=C(N/N=C\c1ccc[nH]1)c1cccc(Br)c1	-0.1	-0.5	0.1	-34.8	·	·
CCOc1cc(C2CC(=O)NC3=C2C(=O)CC(c2ccc(OC)c(OC)c2)C3)ccc1O (stereo not given)	0.2	6.3*	17.5	-1.2	0.0	1.2
N#C/C(=C/c1cccc([N+](=O)[O-])c1)C(=O)Nc1ccc(O)cc1	0.9	-0.8	0.7	-7.6	·	·
COc1ccccc1C(CC(=O)Nc1nccs1)c1ccc2c(c1)OCO2 (stereo not given)	0.1	6.6*	-0.3	-4.9	-0.3	13.1
c1ccc(C2CCC(N3CCN(C4CCCC4)CC3)CC2)cc1 (stereo not given)	-0.1	-0.7	18.8	3.4	·	·
CC(=O)c1cccc(NC(=O)CC2S\C(=N/N=C/C=C/c3ccccc3)NC2=O)c1 (stereo not given)	-0.2	9.3*	8.4	-2.4	1.9	11.8
CC1=C(C(=O)OC(C)C)C(c2ccc(Cl)cc2)C(C(=O)OC(C)C)=C(C)N1	-0.1	2.5	1.7	-5.9	·	·
CCCCOC(=O)c1ccc(NC(=O)CCCC)cc1	0.1	1.0	1.5	-3.5	·	·
CCCCCCCCCCCCCCCC(=O)C(F)(F)F	0.0	5.0*!	2.1	·	-0.7	-9.9
COCCCNc1nc2nonc2nc1N1CCN(CCOc2ccccc2)CC1	0.0	7.2*	0.9	8.4	0.9	-1.4
Cc1ccc(Cl)cc1NC(=O)c1c(-c2c(Cl)cccc2Cl)noc1C	0.5	6.0*	15.8	3.6	-0.4	2.2
Cc1cccc(CCNC(=O)NCc2noc3ccccc23)c1	0.0	14.5*	-4.6	-14.2	0.3	-1.4
Cc1ccccc1C(=O)NCCN1CCn2cc(OCc3ccccc3)c(=O)cc2C1=O	0.1	2.2	7.6	1.8	·	·
CCOC(=O)C1=CN(C(C)C)C=C(C(=O)OCC)C1c1cccc(F)c1	0.7	2.6	-24.9	9.6	·	·
CCCc1[nH]nc2c1C(c1c(OC)cc(OC)cc1OC)C(C#N)=C(N)O2 (stereo not given)	-0.2	0.8	11.6	2.7	·	·
COCCn1c(SCC(=O)Nc2ccc(C)c(C)c2)nnc1C(C)C	-0.1	8.2*	6.6	11.8	-0.1	-0.2
SMILES	FBW7 act	GPR151 ag	MITF primary	TEAD-YAP block	GPR151 conf act	GPR119 counter
S=C1NC2(CCCCC2)N=C1c1ccccc1	-0.4	8.1*	-7.2	-10.6	-0.2	9.0
Cc1ccc(/C=N/NC(=O)c2ccccc2O)c(O)c1	0.0	-0.5	8.6	24.6	·	·
O=C(COc1ccccc1)NC(=S)Nc1ccccn1	0.1	6.6*	7.9	-0.3	0.4	2.3
CCOc1cccc(C2CC(c3cccc(Br)c3)=NC(c3ccccc3OC)N2)c1O (stereo not given)	0.5	1.2	11.0	-12.6	·	·
COC(=O)c1ccc(NC(=O)C2CC(=O)N(Cc3ccc4c(c3)OCO4)C(=Nc3cccc(C(F)(F)F)c3)S2)cc1 (stereo not given)	0.0	6.4*	6.5	-0.8	0.8	2.5
COCc1c(C(=O)NN)nnn1-c1nonc1N	-0.1	1.4	-6.6	1.3	·	·
Cc1cnc(C(=O)OCC(=O)c2cc(C)n(CCc3ccc(F)cc3)c2C)cn1	-0.1	8.1*	1.8	-0.2	1.1	8.0
CC(C)N(CCNC(=O)c1ccc2nc(Nc3ccnn3C)sc2c1)C(C)C	-0.1	6.8*	-1.4	-10.7	-0.8	-15.8
CC1=C(C#N)c2nc(N)c(C#N)c(C)c2/C1=C\c1cccs1	0.0	5.4*	-1.9	-6.6	0.8	-0.7
COc1ccc(C(=O)Nc2ccnn2C2CCN(C(=O)C3CCOC3)CC2)cc1 (stereo not given)	0.0	5.8*	4.9	-8.2	0.5	-0.3
CCC(Cc1ccccc1)NS(=O)(=O)c1cc(Br)cnc1N (stereo not given)	0.1	-0.7	6.2	11.1	·	·
Fc1ccccc1Nc1nc(NCc2ccco2)c2ccccc2n1	-0.2	1.5	-0.9	-13.4	·	·
COc1ccccc1NC(=O)CSc1nc2ccsc2c(=O)n1Cc1ccccc1	0.0	6.0*	-0.2	3.7	1.2	9.8
CCCCNC(=O)CSc1nc2ccccc2c2nc(CCN3CCCCC3)nn12	0.4	-1.2	13.5	6.1	·	·
Cc1ccc(NC(=O)N2CCC(C(=O)NCCC3=CCCCC3)CC2)cc1	0.0	5.0*	22.8	-5.4	-0.3	-3.9
CCOc1cc(/C=N/Nc2nc3c(c(=O)[nH]c(=O)n3C)n2CC(C)C)ccc1O	0.1	6.6*	4.2	1.3	0.5	4.9
Cc1nc(CCNC(=O)CC2C(=O)NCCN2Cc2cccc3ccccc23)sc1C (stereo not given)	0.0	5.5*	5.5	-0.9	0.7	2.0
CC(C)NC(=O)c1ccc(C(=O)C(F)(F)F)cc1	0.3	5.6*	-9.1	2.9	0.5	-1.2
C/C(=N/NC(N)=S)c1ccccc1[N+](=O)[O-]	0.1	5.6*	-2.4	5.8	-0.7	-8.1
COc1ccc2c(c1)O[C@H](c1ccc3c(c1)OCO3)C(OC(=O)N[C@H]1CCCc3ccccc31)C2=O (stereo not given in full)	0.1	5.3*	-20.6	·	0.1	4.5
COC(=O)c1ccccc1NC(=O)CSc1ccc(Br)cc1	0.3	1.2	-7.0	10.3	·	·
CNC(=O)/C(C#N)=C/c1ccc(-c2nc3ccccc3s2)o1	-0.2	5.5*	-5.5	-58.4	-0.7	-1.5
O=c1c(Nc2ccc(F)c(Cl)c2)c(-c2ccccc2)c1=O	0.1	2.4	5.3	-3.1	·	·
CCN(CC)CCN(C)Cc1ccccc1Cl	0.0	0.2	46.5	6.2	·	·
N#Cc1ccccc1OCC(=O)N=Nc1c(O)[nH]c2ccc([N+](=O)[O-])cc12	-0.1	0.9	10.1	10.6	·	·

Screening results: PubChem, The Scripps Research Institute Molecular Screening Center
